We go through 32 sequences from paper PMC12820563, “FoxP3 forms a head-to-head dimer in vivo and stabilizes its multimerization on adjacent microsatellites”.

In all, about 16,000 sequences were measured (“rpm ratio (pull-down/input)”: median about 0.5, highest 2% from about 5.5 on). The sample holds the highest values, similar sequences and a random draw of the others, so the mix is not that of the screen.

In the assay the target is T1, MBP-FoxP3dN (Mus musculus, UniProt Q99JB6 188-423).
T1 sequence: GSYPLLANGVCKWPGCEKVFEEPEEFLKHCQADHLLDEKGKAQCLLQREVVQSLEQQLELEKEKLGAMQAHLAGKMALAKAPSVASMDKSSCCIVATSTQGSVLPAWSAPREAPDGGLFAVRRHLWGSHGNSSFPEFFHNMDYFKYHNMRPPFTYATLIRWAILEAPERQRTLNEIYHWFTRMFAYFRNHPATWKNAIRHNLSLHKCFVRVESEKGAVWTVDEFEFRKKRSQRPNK
Description: PD-seq (MBP pull-down with sequencing); 20 mM Tris-HCl pH 7.5, 100 mM NaCl, 1.5 mM MgCl2, 0.4 uM protein, 0.1 uM dsDNA library, 30 min, room temperature, amylose pull-down; high values mean tight binding. Conditions: protein: recombinant; tags: His6-MBP; chain copies: 2; dsDNA, one strand shown. The essentials: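 Binding is the reads-per-million enrichment of pull-down relative to input, pooled across replicates. For this, 0.4 µM His6-MBP-tagged mouse FoxP3 or FoxP1 fragment lacking the N-terminus, made in E. coli, was incubated with 0.1 µM Klenow-filled double-stranded degenerate DNA library for 30 min at room temperature in Tris pH 7.5 buffer with NaCl and MgCl2. Complexes bound to amylose resin were washed three times before proteinase K released the DNA for PCR barcoding and Illumina sequencing.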
Take “GATGATTGTTCTCCCAGCTGATGAATTCCCACGTTCGAGTAAACAAATTTTCCTAATCTTTCTGTTCAAGCGCCATCTAC”: the binding signal is 0.282 RPM ratio (pull-down/input).
For “GATGATTGTTCTCCCAGCTGATGAATTCGTGCATTCGAGTAAACAAATTTTCCTAATCTTTCTGTTCAAGCGCCATCTAC”, the binding signal is 6.29 RPM ratio (pull-down/input).
On to “GATGATTGTTCTCCCAGCTGATGAATTTACCTCCTCGAGTAAACAAATTTTCCTAATCTTTCTGTTCAAGCGCCATCTAC”, for which the binding signal is 0.573 RPM ratio (pull-down/input).
The figure for “GATGATTGTTCTCCCAGCTGATGAATTTGCTGTATCGAGTAAACAAATTTTCCTAATCTTTCTGTTCAAGCGCCATCTAC” is 4.72 RPM ratio (pull-down/input); for “GATGATTGTTCTCCCAGCTGATGAATTTGTATTCTCGAGTAAACAAATTTTCCTAATCTTTCTGTTCAAGCGCCATCTAC” it is 5.9 RPM ratio (pull-down/input).
The result for “GATGATTGTTCTCCCAGCTGATGAATTAATTATGTCGAGTAAACAAATTTTCCTAATCTTTCTGTTCAAGCGCCATCTAC” reads 1.89 RPM ratio (pull-down/input).
As for “GATGATTGTTCTCCCAGCTGATGAATTATGAGAGTCGAGTAAACAAATTTTCCTAATCTTTCTGTTCAAGCGCCATCTAC”, the binding signal was 0.397 RPM ratio (pull-down/input).
With “GATGATTGTTCTCCCAGCTGATGAATTTTGCGCATCGAGTAAACAAATTTTCCTAATCTTTCTGTTCAAGCGCCATCTAC”, the binding signal was 1.98 RPM ratio (pull-down/input).
The figure for “GATGATTGTTCTCCCAGCTGATGAATTTCGCGCATCGAGTAAACAAATTTTCCTAATCTTTCTGTTCAAGCGCCATCTAC” is 1.42 RPM ratio (pull-down/input).
In the case of “GATGATTGTTCTCCCAGCTGATGAATTTGCATTTTCGAGTAAACAAATTTTCCTAATCTTTCTGTTCAAGCGCCATCTAC”, the binding signal is 5.38 RPM ratio (pull-down/input).
The result for “GATGATTGTTCTCCCAGCTGATGAATTTATTATTTCGAGTAAACAAATTTTCCTAATCTTTCTGTTCAAGCGCCATCTAC” reads 5.57 RPM ratio (pull-down/input); that for “GATGATTGTTCTCCCAGCTGATGAATTGTTGTCTTCGAGTAAACAAATTTTCCTAATCTTTCTGTTCAAGCGCCATCTAC”, 5.62 RPM ratio (pull-down/input).
For “GATGATTGTTCTCCCAGCTGATGAATTTGGTGTCTCGAGTAAACAAATTTTCCTAATCTTTCTGTTCAAGCGCCATCTAC”, the binding signal is 3.42 RPM ratio (pull-down/input).
The figure for “GATGATTGTTCTCCCAGCTGATGAATTATAACCGTCGAGTAAACAAATTTTCCTAATCTTTCTGTTCAAGCGCCATCTAC” is 0.364 RPM ratio (pull-down/input).
Turning to “GATGATTGTTCTCCCAGCTGATGAATTTATTATGTCGAGTAAACAAATTTTCCTAATCTTTCTGTTCAAGCGCCATCTAC”, the binding signal is 5.83 RPM ratio (pull-down/input).
As to “GATGATTGTTCTCCCAGCTGATGAATTTGCTATTTCGAGTAAACAAATTTTCCTAATCTTTCTGTTCAAGCGCCATCTAC”, the binding signal was 5.54 RPM ratio (pull-down/input).
In the case of “GATGATTGTTCTCCCAGCTGATGAATTGTTTGTTTCGAGTAAACAAATTTTCCTAATCTTTCTGTTCAAGCGCCATCTAC”, the binding signal is 7.87 RPM ratio (pull-down/input).
The figure for “GATGATTGTTCTCCCAGCTGATGAATTCCCCCACTCGAGTAAACAAATTTTCCTAATCTTTCTGTTCAAGCGCCATCTAC” is 0.253 RPM ratio (pull-down/input); for “GATGATTGTTCTCCCAGCTGATGAATTAGCTGATTCGAGTAAACAAATTTTCCTAATCTTTCTGTTCAAGCGCCATCTAC” it is 1.17 RPM ratio (pull-down/input); for “GATGATTGTTCTCCCAGCTGATGAATTGTTAGTGTCGAGTAAACAAATTTTCCTAATCTTTCTGTTCAAGCGCCATCTAC” it is 4.19 RPM ratio (pull-down/input).
Take “GATGATTGTTCTCCCAGCTGATGAATTGCGCGCATCGAGTAAACAAATTTTCCTAATCTTTCTGTTCAAGCGCCATCTAC”: the binding signal was 2.39 RPM ratio (pull-down/input).
The figure for “GATGATTGTTCTCCCAGCTGATGAATTCCTTTGGTCGAGTAAACAAATTTTCCTAATCTTTCTGTTCAAGCGCCATCTAC” is 0.395 RPM ratio (pull-down/input); for “GATGATTGTTCTCCCAGCTGATGAATTTGCCCTGTCGAGTAAACAAATTTTCCTAATCTTTCTGTTCAAGCGCCATCTAC” it is 0.487 RPM ratio (pull-down/input); for “GATGATTGTTCTCCCAGCTGATGAATTTCTTTTATCGAGTAAACAAATTTTCCTAATCTTTCTGTTCAAGCGCCATCTAC” it is 0.545 RPM ratio (pull-down/input).
The result for “GATGATTGTTCTCCCAGCTGATGAATTCGCCATTTCGAGTAAACAAATTTTCCTAATCTTTCTGTTCAAGCGCCATCTAC” reads 1.75 RPM ratio (pull-down/input); that for “GATGATTGTTCTCCCAGCTGATGAATTTGGTGAGTCGAGTAAACAAATTTTCCTAATCTTTCTGTTCAAGCGCCATCTAC”, 0.814 RPM ratio (pull-down/input); that for “GATGATTGTTCTCCCAGCTGATGAATTCCTTAGCTCGAGTAAACAAATTTTCCTAATCTTTCTGTTCAAGCGCCATCTAC”, 0.222 RPM ratio (pull-down/input).
With “GATGATTGTTCTCCCAGCTGATGAATTATGCCTCTCGAGTAAACAAATTTTCCTAATCTTTCTGTTCAAGCGCCATCTAC”, the binding signal is 6.22 RPM ratio (pull-down/input).
The figure for “GATGATTGTTCTCCCAGCTGATGAATTTCTTATGTCGAGTAAACAAATTTTCCTAATCTTTCTGTTCAAGCGCCATCTAC” is 0.657 RPM ratio (pull-down/input).
For the sequence “GATGATTGTTCTCCCAGCTGATGAATTTATTTTTTCGAGTAAACAAATTTTCCTAATCTTTCTGTTCAAGCGCCATCTAC”, the binding signal was 4.63 RPM ratio (pull-down/input).
With “GATGATTGTTCTCCCAGCTGATGAATTTTCTTTGTCGAGTAAACAAATTTTCCTAATCTTTCTGTTCAAGCGCCATCTAC”, the binding signal was 1.15 RPM ratio (pull-down/input).
For “GATGATTGTTCTCCCAGCTGATGAATTAACTGTTTCGAGTAAACAAATTTTCCTAATCTTTCTGTTCAAGCGCCATCTAC”, the binding signal was 0.641 RPM ratio (pull-down/input).
